Among all 53,000 compounds or so, about 900 (1.7%) showed an effect of 50% or more. This excerpt belongs to a sample that is enriched for strong results.
What follows are compounds tested on Mycobacterium tuberculosis (assay: Cornell - Phenotypic assay to identify agents that inhibit growth of Mycobacterium tuberculosis). Settings: 10 mM as filed; unlikely as a test dose.
Type: functional
Design: scale not given: direction of the effect not stated beside the values

Compound | Percent Effect [%]
CCCN(C(=O)c1cnccn1)c1nc2c(s1)CCc1c-2cnn1C | 25.49
CC(C)(C)C(=O)Nc1ccc(Oc2ccsc2C(=O)O)cc1 | 16.22
CN1CCC(NC(=O)Nc2ccc(F)c(Br)c2)C1=O (stereo not given) | -9.143
CN(C)C(=O)Cc1ccccc1NCc1cc(C#N)ccc1F | 3.977
CCN(CC1CCCO1)C(=O)Nc1ccc(OC)c(C)c1 (stereo not given) | 29.95
CNC(=O)COc1ccc(CNCc2c(C)nn(C)c2N(C)C)cc1 | -6.953
Cc1nn(C)c2c(NCc3ccncc3)nc(C3CC3)nc12 | -8.977
CCc1onc(C)c1C(=O)N1CCC(c2cc3ncccc3cn2)CC1 | -10.62
Cc1cc(-c2cnc(N3CCOCC3)nc2-c2cccnc2C)on1 | 6.202
COC(=O)c1ccc(N2CCC(N(C)c3ccccc3)CC2)nn1 | 11.3
CC(=O)Nc1nc(C2CCN(C(C)C)CC2)cs1 | -15.97
CC(c1nc(C2CC2)no1)N1CCN(Cc2ccccc2)CC1 (stereo not given) | 2.279
Cc1ccc(-c2ccccc2CC2(C(=O)NC(C)C)CCCNC2)cc1 (stereo not given) | 60.07
Cc1oc(C)c(C(=O)NS(=O)(=O)c2ccc3c(c2)OCCCO3)c1C | 58.42
Fc1ccc(CNCCn2cccn2)cc1F | -21.78
O=C(c1cc(-c2ccco2)cs1)N1CCCC1 | 81.62
Clc1ccccc1-c1nc(CNC2CCc3ncnn3C2)co1 (stereo not given) | -41.84
c1cncc(Cc2nnc3n2CCN(CC2CCOC2)CC3)c1 (stereo not given) | 8.69
CC(=O)N1CCC[C@@H](NCc2c[nH]c3ccccc23)[C@@H]1c1ccc(C)s1.Cl | 66.32
CCc1nnc2sc(-c3cc(C(C)C)n[nH]3)nn12 | -59.74
Cc1noc(NC(=O)c2ccc(Br)s2)n1 | 105.7
Cc1cccc(CN2CC[C@@H]3[C@@H]2CCN3C(=O)Cc2cccs2)n1.O=C(O)C(F)(F)F.O=C(O)C(F)(F)F | 14.31
CN(C)CCC1CCN(c2cc(N3CCCC3CO)ncn2)CC1 (stereo not given) | -19.44
O=C(O)c1nnn(-c2ccc(F)c(F)c2)c1-c1ccncc1 | 8.364

Compound | Percent Effect [%]
CCOc1cccc(COC(=O)c2cc(Cl)ccn2)n1 | 14.29
Cc1cnn(CC2CCCN2Cc2noc(-c3ccccc3)n2)c1 (stereo not given) | 10.45
CC1Cn2c(nc3c2c(=O)[nH]c(=O)n3C)O1 (stereo not given) | -12.37
COC(=O)N1CCC(CNC(=O)C2CCN(S(C)(=O)=O)CC2)CC1 | -2.459
Cc1nn(C)c2nc(-c3ccccn3)nc(NC[C@@H]3CCCO3)c12 | 21.74
CN(C)C(=O)c1ccc2ccc(N3CCN(CC4CC4)CC3)n2c1 | -12.17
CC(C)(CC(=O)Nc1cccc(Oc2ccccn2)c1)C(=O)O | -19.67
O=C(CCc1ccco1)Nc1cc(C(F)(F)F)c[nH]c1=O | 7.769
CC(C)c1cc(C(=O)N[C@@H]2CC[C@@H](Oc3ccccc3)[C@@H]2O)on1 | 75.51
c1ccc(CN2CCC(Nc3ncnc4c3CCNCC4)C2)cc1 (stereo not given) | 21.59
CCN(CC)c1nc(Nc2cccc(C(C)O)c2)nc2ccccc12 (stereo not given) | 104.6
CCc1noc(C(C)N2CCc3c(ncn3C3CC3)C2)n1 (stereo not given) | -20.08
Cc1noc(NCc2ccc(F)cc2)n1 | -8.844
CCC1c2ccc(C)n2CCN1C(=O)Cn1cnc2sc(C)cc2c1=O (stereo not given) | 27.93
Cc1noc(C)c1C(=O)N[C@@H]1CC[C@@H](Oc2ccccc2)[C@@H]1O | 21.33
COC(=O)Cn1c(C)cc(=O)n2nc(-c3cccs3)nc12 | -3.318
Cc1nc(NC(=O)c2c(-n3cnnn3)sc3c2CCCC3)sc1C | 19.43
COCC(=O)NC[C@]1(O)CN(Cc2ccc3c(c2)OCCO3)C[C@H]1O | 24.95
CCOc1cccc(COC(=O)c2ccc(F)cn2)n1 | 26.62
NS(=O)(=O)c1ccc(N2CCN(CCCc3cn[nH]c3)CC2)cc1 | -32.06
CCc1ccccc1-c1cc(C)nc(N)n1 | 13.97
O=C(O)C(F)(F)F.O=C(O)C(F)(F)F.c1cnn(CCCO[C@@H]2CC[C@H]3[C@H]2OCCN3CC2CCOCC2)c1 | -30.39
Cc1nnc([C@@]23CCO[C@@H]2CCN(Cc2ccc4c(c2)OCO4)C3)o1 | -5.266
COCC1CCN(C(=O)c2cn(Cc3ccccc3F)nn2)CC1 | 25.9

Compound | Percent Effect [%]
Cc1c(CN(C)c2cc(C3CCCNC3)ncn2)[nH]c2ccccc12 (stereo not given) | 61.5
Cc1nnc(CN(Cc2cccc(Br)c2)C2CC2)o1 | 22.14
CC(Cn1cccn1)NCc1csc2c1CCCC2 (stereo not given) | -0.7044
Cc1nc(NCCO)cc(C(C)Cn2nc(C)c(C)c2C)n1 (stereo not given) | -14.61
CCN(Cc1ccco1)C(=O)c1cc(OC)c2c(c1)OCCO2 | 11.52
Cc1cnn(CCCNCc2csc(COc3ccccc3)n2)c1 | 86.59
Cc1ccc(CN2C[C@H](OCC3CCOCC3)[C@H]3COC[C@H]32)o1.O=C(O)C(F)(F)F | -26.82
Cc1ccc(-c2nc(CN3CCC(N4CCNC4=O)CC3)co2)cc1 | 0.5995
O=C(CCc1nnc(-c2ccsc2)o1)NCC1CCN(C2CC2)C1 (stereo not given) | -9.076
CC1CCCN(C(=O)c2nnn(-c3ccc(C(F)(F)F)cc3)n2)C1 (stereo not given) | 77.62
O=C(Cc1cccnc1)N1CC(Cc2nccc3cc[nH]c23)C1 | 4.598
O=C(c1sccc1Cl)N1CCC(Cn2cc(CO)nn2)CC1 | 28.9
Cc1noc(C)c1S(=O)(=O)N1CCc2nc(C3CCNCC3)ncc2C1.Cl | 6.846
Cc1[nH]/c(=N\C(=O)c2csc(NCC(C)C)n2)sc1C | 105.2
Cc1ccc(CSc2nc(N)cc(NCCC(=O)N3CCCC3)n2)cc1 | 88.28
O=C(O)C(F)(F)F.c1cncc(C2CC3(CCN(c4cnccn4)CC3)c3ccccc32)c1 (stereo not given) | 50.88
FC1(F)CCN(Cc2cccnc2)CC12CCN(c1ccccc1)C2.O=C(O)C(F)(F)F.O=C(O)C(F)(F)F.O=C(O)C(F)(F)F (stereo not given) | 59.15
CN(Cc1ccc(F)cc1)CC1(O)CCN(C(=O)c2ccccn2)C1 (stereo not given) | 17.87
O=C(CC1CC1)NC[C@]12COC[C@H]1CN(c1ncccn1)C2.O=C(O)C(F)(F)F | 0.6787
CCC(C)NC(=O)Cn1ccc2sc(C)cc2c1=O (stereo not given) | 17.39
COC(=O)CC(c1ccc(OC)c(OC)c1OC)c1c(O)n[nH]c1C (stereo not given) | 39.76
CCCC(=O)NCC(Cc1cccc(F)c1)N1CCCC1=O (stereo not given) | 2.564

— ChEMBL document CHEMBL3988442, “University of Dundee, Small-Polar-MMV Screening Library” (2021)
